# Reference: PubChem BioAssay
# The source made the active and inactive calls.
# What was measured:
# [1] = small molecules captured by biotinylated probe aFSTL3 – biochemical, small-molecule microarray, fluorescence 635/667, stem cell growth factor project, primary screen (AID 1064); details: higher = more signal;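 note: measures binding of the biotinylated anti-FSTL3 antibody to printed compounds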
# [2] = binders from COS7 lysate, DM2A8 probe, primary screen, torsin A project, cell lysate, small-molecule microarray, fluorescence 635/667 (AID 1065); details: higher = more signal, COS7 lysate expressing mutant human TOR1A
# [3] = small molecules captured by biotinylated probe aFGF2 – biochemical, small-molecule microarray, fluorescence 635/667, stem cell growth factor project, primary screen (AID 1067); details: higher = more signal;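 note: measures binding of biotinylated aFGF2 protein to printed compounds on slides; z-score merges feature fluorescence and signal-to-noise across triplicate slides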
# [4] = small molecules captured by biotinylated probe aFGF10 – biochemical, small-molecule microarray, fluorescence 635/667, stem cell growth factor project, primary screen (AID 1071); details: higher = more signal;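 note: score merges 667 nm spot intensity and signal to noise from triplicate slides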
# [5] = target: Neurogenic locus notch homolog protein 2 (Homo sapiens) (UniProt Q04721); experiment: small molecules binding Notch2 protein – biochemical, small-molecule microarray, 635 nm fluorescence, stem cell growth factors, primary screen (AID 1073); details: higher = more signal
# [6] = target: Pro-neuregulin-1, membrane-bound isoform (Homo sapiens) (UniProt Q02297); experiment: small molecules binding neuregulin-1 protein – biochemical, small-molecule microarray, fluorescence 635/667, psychiatric disease protein project, primary screen (AID 1075); details: NRG1 binding, 635 nm fluorescence, higher = more signal;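 note: score combines 667 nm spot fluorescence with signal to noise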
# [7] = test system: Neuregulin-1 EGF-like domain; experiment: small molecules binding NRG1 EGF domain – biochemical, small-molecule microarray, 635 nm fluorescence, primary screen (AID 1081); details: higher = more signal;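 note: binding of the protein to compounds printed on small-molecule microarray slides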
# [8] = FRG1 expression reporter modulators in myotubes – cell-based, C2C12 myotubes, firefly/Renilla luciferase, luminescence, FRG1 inhibition for FSHD, primary screen (AID 1084); details: FRG1 promoter luciferase, higher = more signal, called active from +8 up or from −8 down
# [9] = small molecules captured by biotinylated probe aFST – biochemical, small-molecule microarray, fluorescence 635/667, stem cell growth factor project, primary screen (AID 1086); details: higher = more signal;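 note: score merges 667 nm fluorescence with signal-to-noise of each printed compound spot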
# [10] = binders of probe aHhip on microarray, primary screen, stem cell growth factor project, biochemical, small-molecule microarray, fluorescence 635/667 (AID 1087); details: higher = more signal;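 note: score merges spot fluorescence at 667nm with spot signal to noise ratio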
# [11] = test system: PRMT1 (protein arginine N-methyltransferase 1); experiment: small molecules binding arginine methyltransferase PRMT1 – biochemical, small-molecule microarray, 635 nm fluorescence, primary screen (AID 1088); details: higher = more signal;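 note: binding of Prmt1 protein to compounds spotted on small-molecule microarray slides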
# [12] = growth effects on S. cerevisiae YJM789 – YJM789 clinical isolate, OD600, 24 h, basal, primary screen (AID 1089); details: higher = more signal, called active from +8 up or from −8 down;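 note: growth of clinical yeast isolate S. cerevisiae YJM 789 seeded 1000 cells per well; test concentration not given here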
# [13] = S. pombe growth modifiers, basal conditions – strain 972, OD600, 24 h, no modulator, primary screen (AID 1090);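 note: basal condition with compound alone and no growth modifier present; test concentration not given here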; details: S. pombe 972 growth, higher = more signal, called active from +8 up or from −8 down
# [14] = budding yeast growth modifiers under rapamycin – strain BY4716, OD600, 96 h, primary screen (AID 1091); note: test concentration not given here; details: S. cerevisiae BY4716 + rapamycin, higher = more signal, called active from +8 up or from −8 down
# [15] = target: Torsin-1A-interacting protein 2 (Homo sapiens) (UniProt Q8NFQ8); experiment: small molecules binding lysate-expressed LULL1 – cell lysate, human LULL1 lysate, 635/667 nm fluorescence, primary screen (AID 1092); details: small-molecule microarray, hLULL1 lysate binding, 635 nm fluorescence; higher = more signal;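 note: probe is lysate of COS7 cells overexpressing human LULL1; score merges per-feature 667 nm fluorescence with signal-to-noise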
# [16] = optical density change of DRC41 E. coli – strain DRC41, OD650, 24 h, E. coli filamentation project, primary screen (AID 1093);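 note: MC1000 strain lacking acrAB efflux and sulA so SOS filamentation is blocked; test concentration not given here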; details: E. coli DRC41 growth, higher = more signal, called active from +8 up or from −8 down
# [17] = probe aLefty2 binding to arrayed compounds – biochemical, biotinylated probe, 635/667 nm fluorescence, primary screen (AID 1094); details: small-molecule microarray, higher = more signal;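 note: score merges spot fluorescence near 667 nm with spot signal-to-noise ratio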
# [18] = test system: Noggin (protein binding on small-molecule microarray); experiment: small molecules binding Noggin protein – biochemical, 635/667 nm fluorescence, primary screen (AID 1095); details: 635 nm fluorescence, higher = more signal;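 note: score merges 667 nm feature fluorescence with signal to noise over triplicate slides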
# [19] = target: Neurogenic locus notch homolog protein 3 (Homo sapiens) (UniProt Q9UM47); experiment: small molecules binding NOTCH3 protein – biochemical, 635/667 nm fluorescence, primary screen (AID 1096); details: small-molecule microarray, 635 nm fluorescence, higher = more signal
# [20] = probe aEGFR binding to arrayed compounds – biochemical, biotinylated probe, 635/667 nm fluorescence, primary screen (AID 1097); details: small-molecule microarray, higher = more signal;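 note: probe is a biotinylated anti-EGFR antibody binding compounds printed on slides; score combines fluorescence near 667 nm and signal to noise of each spot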
# Chain of Pro-neuregulin-1, membrane-bound isoform (Homo sapiens) (Q02297 whole entry, looked up, the tested form may be a part, canonical isoform): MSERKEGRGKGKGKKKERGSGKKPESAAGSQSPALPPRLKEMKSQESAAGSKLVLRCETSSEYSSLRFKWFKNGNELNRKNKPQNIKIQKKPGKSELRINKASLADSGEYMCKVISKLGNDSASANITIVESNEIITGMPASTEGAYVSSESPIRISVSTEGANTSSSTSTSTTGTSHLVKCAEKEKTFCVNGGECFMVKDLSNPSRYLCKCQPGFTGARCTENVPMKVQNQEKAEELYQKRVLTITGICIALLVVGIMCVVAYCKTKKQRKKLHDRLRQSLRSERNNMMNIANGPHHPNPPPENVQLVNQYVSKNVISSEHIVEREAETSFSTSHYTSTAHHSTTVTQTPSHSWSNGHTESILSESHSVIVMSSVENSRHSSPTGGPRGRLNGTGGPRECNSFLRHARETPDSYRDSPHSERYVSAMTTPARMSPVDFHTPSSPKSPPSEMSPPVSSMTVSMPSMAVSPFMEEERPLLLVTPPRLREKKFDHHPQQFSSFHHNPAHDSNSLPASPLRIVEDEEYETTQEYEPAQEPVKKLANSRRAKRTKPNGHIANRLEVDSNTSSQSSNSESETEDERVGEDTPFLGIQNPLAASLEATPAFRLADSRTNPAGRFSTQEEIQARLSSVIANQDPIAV
# Chain of Neurogenic locus notch homolog protein 3 (Homo sapiens) (Q9UM47 whole entry, looked up): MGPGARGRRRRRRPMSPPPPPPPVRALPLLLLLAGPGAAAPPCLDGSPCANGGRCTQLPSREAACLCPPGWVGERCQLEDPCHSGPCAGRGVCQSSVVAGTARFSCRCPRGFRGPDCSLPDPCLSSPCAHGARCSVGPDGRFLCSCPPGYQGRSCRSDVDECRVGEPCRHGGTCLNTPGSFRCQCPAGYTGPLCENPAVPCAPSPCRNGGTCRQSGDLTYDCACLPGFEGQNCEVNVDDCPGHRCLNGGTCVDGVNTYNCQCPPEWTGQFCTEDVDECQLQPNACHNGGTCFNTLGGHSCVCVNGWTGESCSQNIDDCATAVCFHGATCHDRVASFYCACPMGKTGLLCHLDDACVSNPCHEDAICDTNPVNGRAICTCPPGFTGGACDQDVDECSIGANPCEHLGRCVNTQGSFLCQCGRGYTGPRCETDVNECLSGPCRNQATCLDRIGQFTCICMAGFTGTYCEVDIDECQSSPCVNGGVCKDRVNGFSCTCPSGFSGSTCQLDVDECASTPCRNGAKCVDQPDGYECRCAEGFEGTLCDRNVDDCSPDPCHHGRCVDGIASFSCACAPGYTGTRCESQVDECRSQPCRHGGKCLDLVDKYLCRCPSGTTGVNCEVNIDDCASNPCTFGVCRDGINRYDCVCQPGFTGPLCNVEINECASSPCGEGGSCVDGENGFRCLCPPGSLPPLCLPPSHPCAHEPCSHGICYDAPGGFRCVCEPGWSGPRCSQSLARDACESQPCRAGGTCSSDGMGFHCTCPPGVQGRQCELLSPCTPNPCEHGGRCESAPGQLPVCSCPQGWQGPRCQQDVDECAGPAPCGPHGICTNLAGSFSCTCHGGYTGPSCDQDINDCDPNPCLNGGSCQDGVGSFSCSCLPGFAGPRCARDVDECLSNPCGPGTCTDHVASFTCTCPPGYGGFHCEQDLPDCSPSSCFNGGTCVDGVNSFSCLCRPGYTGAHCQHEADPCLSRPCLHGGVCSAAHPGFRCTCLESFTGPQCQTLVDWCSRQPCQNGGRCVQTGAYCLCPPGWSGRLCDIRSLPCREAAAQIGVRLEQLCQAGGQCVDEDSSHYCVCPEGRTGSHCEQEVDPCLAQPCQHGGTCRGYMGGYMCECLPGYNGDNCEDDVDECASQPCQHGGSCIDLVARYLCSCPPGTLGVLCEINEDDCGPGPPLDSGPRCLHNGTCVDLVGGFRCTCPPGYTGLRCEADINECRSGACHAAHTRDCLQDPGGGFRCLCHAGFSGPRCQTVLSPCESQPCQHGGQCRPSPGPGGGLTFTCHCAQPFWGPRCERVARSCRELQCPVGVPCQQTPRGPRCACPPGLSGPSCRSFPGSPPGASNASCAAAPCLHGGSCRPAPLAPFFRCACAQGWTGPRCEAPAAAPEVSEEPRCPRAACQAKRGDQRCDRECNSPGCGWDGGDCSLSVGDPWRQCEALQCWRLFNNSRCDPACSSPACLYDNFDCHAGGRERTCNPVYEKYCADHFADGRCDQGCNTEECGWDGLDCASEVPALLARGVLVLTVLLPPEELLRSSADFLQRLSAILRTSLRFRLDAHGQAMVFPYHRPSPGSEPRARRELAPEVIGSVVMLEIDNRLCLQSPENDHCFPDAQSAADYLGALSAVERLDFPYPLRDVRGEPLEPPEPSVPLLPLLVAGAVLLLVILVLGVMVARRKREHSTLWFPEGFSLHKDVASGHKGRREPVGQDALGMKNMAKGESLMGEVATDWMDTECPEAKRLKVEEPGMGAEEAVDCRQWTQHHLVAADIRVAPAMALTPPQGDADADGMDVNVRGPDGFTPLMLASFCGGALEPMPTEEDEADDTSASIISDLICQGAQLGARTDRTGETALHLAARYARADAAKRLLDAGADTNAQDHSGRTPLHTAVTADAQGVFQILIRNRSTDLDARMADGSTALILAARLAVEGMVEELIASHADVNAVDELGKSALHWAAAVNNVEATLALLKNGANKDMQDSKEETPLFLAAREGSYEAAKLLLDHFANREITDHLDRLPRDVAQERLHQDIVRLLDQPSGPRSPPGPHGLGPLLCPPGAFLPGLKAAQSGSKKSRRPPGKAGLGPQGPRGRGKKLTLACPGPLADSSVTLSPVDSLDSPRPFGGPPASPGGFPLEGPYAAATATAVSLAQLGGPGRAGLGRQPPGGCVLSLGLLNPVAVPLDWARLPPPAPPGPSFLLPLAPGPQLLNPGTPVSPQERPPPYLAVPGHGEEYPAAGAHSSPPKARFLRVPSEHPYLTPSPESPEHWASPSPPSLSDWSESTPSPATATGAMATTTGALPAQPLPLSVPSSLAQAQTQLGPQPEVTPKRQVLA
# Chain of Torsin-1A-interacting protein 2 (Homo sapiens) (Q8NFQ8 whole entry, looked up): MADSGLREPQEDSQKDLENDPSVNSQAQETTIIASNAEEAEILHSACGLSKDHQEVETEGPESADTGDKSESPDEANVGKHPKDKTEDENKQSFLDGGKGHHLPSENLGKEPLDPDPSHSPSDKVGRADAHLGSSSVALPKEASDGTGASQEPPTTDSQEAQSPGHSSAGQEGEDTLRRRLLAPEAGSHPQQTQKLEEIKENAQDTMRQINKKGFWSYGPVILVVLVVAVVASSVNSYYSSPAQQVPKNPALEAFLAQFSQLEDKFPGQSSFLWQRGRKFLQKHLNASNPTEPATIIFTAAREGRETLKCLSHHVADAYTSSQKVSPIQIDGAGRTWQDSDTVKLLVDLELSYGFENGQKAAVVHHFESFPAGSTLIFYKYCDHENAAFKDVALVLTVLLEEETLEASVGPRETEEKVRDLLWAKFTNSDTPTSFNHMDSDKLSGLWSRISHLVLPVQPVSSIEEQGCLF
SMILES,composite z-score [1],composite z-score [2],composite z-score [3],composite z-score [4],composite z-score [5],composite z-score [6],composite z-score [7],z-score [8],composite z-score [9],composite z-score [10],composite z-score [11],z-score [12],z-score [13],z-score [14],composite z-score [15],z-score [16],composite z-score [17],composite z-score [18],composite z-score [19],composite z-score [20]
COC(=O)[C@@]1(Cc2ccc(OC)cc2)[C@H]2c3cc(C(=O)N4CCCC4)n(CCn4cc([N+](=O)[O-])nc4C)c3C[C@H]2CN1C(=O)c1ccccc1,2.45,2,0.861,1.25,1.5,1.58,1.31,2.02 (inactive),2.71,3.56,-0.153,-0.382 (inactive),0.28 (inactive),0.725 (inactive),3.38,-1.01 (inactive),1.25,0.152,0.413,0.924
CC(=O)NCCCC[C@@H]1NC(=O)[C@H]2C[C@@H](C(=O)NCCCCCCNC(=O)CS)[C@@H](c3cccc(OCCO)c3)N2C1=O,0.419,0.611,0.0252,0.492,-0.681,0.465,1.42,0.799 (inactive),-0.0535,-0.0618,1.56,0.828 (inactive),0.257 (inactive),1.28 (inactive),2.65,-0.488 (inactive),-0.0187,0.153,0.846,-0.123
C=CC[C@@]1(C(=O)OC)N=C(c2ccc(OCCCO)cc2)O[C@@H]1c1ccccc1N=[N+]=[N-],0.172,-0.0701,0.0555,0.256,1.47,1.49,1.44,1.54 (inactive),0.587,0.154,1.54,-0.777 (inactive),-0.713 (inactive),1.35 (inactive),3.05,0.643 (inactive),0.346,1.14,1.07,0.118
CC(C)c1nc2cc(Br)ccc2c(=O)o1,-0.404,0.109,0.0013,0.58,1.39,1.21,0.565,0.604 (inactive),0.689,-0.146,-0.0152,-0.0363 (inactive),0.347 (inactive),-0.26 (inactive),2.97,0.501 (inactive),-0.0823,0.0534,0.567,-0.0535
C=C(/C(=C/C[C@@H](OC(C)=O)c1cccc(OCCO)c1)c1cnc2ccccc2c1)C(C)C,-0.121,0.197,-0.0242,0.76,0.693,0.41,1.08,2 (inactive),0.0752,-0.0645,1.55,0.0631 (inactive),-0.396 (inactive),-0.28 (inactive),0.77,0.974 (inactive),-0.207,2.09,0.801,-0.139
CC(C)NC(=O)[C@@]1(C)c2ccccc2C(=O)N(Cc2ccccc2)[C@H]1c1ccc(CO)cc1,0.267,0.824,-0.169,-0.548,-1.12,1,0.814,-2.47 (inactive),-0.875,-0.291,1.53,-1.46 (inactive),0.138 (inactive),-0.932 (inactive),3.22,1.11 (inactive),-0.13,-0.644,-0.554,-0.0035
COCCOC(=O)N1C(=O)[C@@]2(c3cc(C#CCNC(N)=O)ccc31)[C@H](C(=O)Nc1nc3ccccc3s1)[C@H]1C(=O)O[C@H](c3ccccc3)[C@H](c3ccccc3)N1[C@@H]2c1ccccc1OCCO,-0.35,0.578,-0.0569,0.475,0.809,0.257,0.635,0.36 (inactive),0.71,-0.102,1.56,0.236 (inactive),1.81 (inactive),3.17 (inactive),1.11,1.17 (inactive),0.146,1.14,0.907,0.359
CC(C)(C)OC(=O)CC[C@@]1(C(=O)NCCN2CCOCC2)N=C(c2ccc(OCCCO)cc2)O[C@@H]1c1ccccc1CN=[N+]=[N-],0.202,0.213,0.0154,0.167,0.422,1.54,0.914,5.92 (inactive),0.157,0.0106,1.09,-0.865 (inactive),0.258 (inactive),-1.3 (inactive),2.96,-1.07 (inactive),-0.0152,0.167,0.461,-0.0479
COc1ccc([Si](C)(C)[C@H]2[C@H](CC(=O)N3Cc4ccccc4C[C@H]3CO)O[C@@]3(C(=O)N(C)c4ccccc43)[C@@H]2C)cc1,0.271,1.09,-0.081,0.583,0.647,1.65,1.36,-3.34 (inactive),0.596,0.315,1.53,-1.52 (inactive),-2.06 (inactive),-0.0615 (inactive),2.13,0.456 (inactive),0.173,1.91,1.08,-0.0839
CC[C@@H]1C=C(C(=O)O)[C@H](c2ccc(OC)cc2)N1S(=O)(=O)c1ccc(C)cc1,0.0675,-0.194,-0.128,-0.0542,0.0174,0.993,1.28,0.267 (inactive),0.233,-0.0994,-0.222,-0.639 (inactive),0.211 (inactive),-0.113 (inactive),2.15,-1.04 (inactive),-0.0491,-0.199,0.624,-0.0828
